# About 3,300 (8.5%) of roughly 39,000 compounds were called active. Shown is part of a subset that was picked to be rich in actives.
# Test system: HepG2
# Test: cytotoxicity call (relative viability < 0.9)
# Settings: 10 µM
row,SMILES,cytotoxicity call
1,Cc1noc(C)c1S(=O)(=O)N(C)C[C@@H]1Oc2ccc(NS(=O)(=O)c3cccs3)cc2CC(=O)N([C@H](C)CO)C[C@@H]1C,inactive
2,O=C(C[C@@H]1CC=CCC[C@H](Cc2ccc(F)cc2)C(=O)OC[C@H](Cc2c[nH]c3ccccc23)NC1=O)N[C@H](CO)Cc1ccccc1,active
3,COC1C=COC2(C)Oc3c(C)c(O)c4c(O)c(c(C=NN5CCN(C)CC5)c(O)c4c3C2=O)NC(=O)C(C)=CC=CC(C)C(O)C(C)C(O)C(C)C(OC(C)=O)C1C (centres undefined),inactive
4,C[C@H](CO)N1C[C@H](C)[C@H](CN(C)S(=O)(=O)c2ccc(-c3ccccc3)cc2)OCc2cn(nn2)CCCC1=O,inactive
5,C[C@@H]1CN([C@@H](C)CO)C(=O)c2cc(NS(=O)(=O)c3ccc(F)cc3)ccc2O[C@@H](C)CCCCO[C@H]1CN(C)S(=O)(=O)c1ccc(Cl)cc1,inactive
6,C[C@H]1CN([C@@H](C)CO)C(=O)Cc2cc(NS(C)(=O)=O)ccc2O[C@@H]1CN(C)S(=O)(=O)c1ccccc1,inactive
7,C[C@@H]1CN([C@H](C)CO)C(=O)c2cc(NS(C)(=O)=O)ccc2O[C@@H]1CN(C)Cc1ccc(C(=O)Nc2ccccc2N)cc1,inactive
8,CO[C@@H]1CN(C)C(=O)c2cc(NS(C)(=O)=O)ccc2OC[C@H](C)N(C(=O)CN(C)C)C[C@@H]1C,inactive
9,C[C@H](CO)N1C[C@H](C)[C@H](CN(C)C(=O)Nc2ccccc2)Oc2ccc(NC(=O)CCN3CCOCC3)cc2C1=O,inactive
10,C[C@H](NC(=O)C[C@@H]1CC[C@H](NC(=O)CN2CCOCC2)[C@@H](CO)O1)c1ccccc1,inactive
11,C[C@@H]1CN([C@H](C)CO)C(=O)c2cccc(NC(=O)c3nc4ccccc4s3)c2O[C@H]1CN(C)C(=O)Nc1ccc(F)cc1,inactive
12,Cc1noc(C)c1NC(=O)Nc1ccc2c(c1)CC(=O)N([C@H](C)CO)C[C@H](C)[C@@H](CN(C)C(=O)Nc1cccc3ccccc13)O2,inactive
13,O=C(c1ccco1)N1CCNCC1,inactive
14,Cc1ccc(S(=O)(=O)N[C@@H](Cc2ccccc2)C(=O)NCCCn2cc(-c3cccc(/C=C/C(=O)NO)c3)nn2)cc1,active
15,COc1ccc(NC(=O)N(C)C[C@@H]2OCCCC[C@H](C)Oc3ccc(NS(=O)(=O)c4ccc(Cl)cc4)cc3C(=O)N([C@H](C)CO)C[C@@H]2C)cc1,inactive
16,COc1ccc(CN(C)C[C@H]2Oc3ccc(NC(=O)Cn4cnnn4)cc3CC(=O)N([C@H](C)CO)C[C@@H]2C)cc1,inactive
17,C[C@H]1CN([C@@H](C)CO)C(=O)Cc2cc(NC(=O)Cc3cn(C)c4ccccc34)ccc2O[C@H]1CN(C)C(=O)Nc1ccc(C(F)(F)F)cc1,inactive
18,CCOC(=O)CSc1nc(=O)cc(C)[nH]1,inactive
19,COc1ccccc1C#Cc1ccc2c(c1)O[C@@H](CN(C)Cc1ccncc1)[C@@H](C)CN([C@@H](C)CO)S2(=O)=O,inactive
20,C[C@@H]1CN([C@@H](C)CO)C(=O)Cc2cc(NC(=O)Nc3cccc4ccccc34)ccc2O[C@@H]1CN(C)Cc1ccc(C(F)(F)F)cc1,active
21,COc1ccc(NC(=O)N(C)C[C@H]2OCc3cnnn3CCCC(=O)N([C@H](C)CO)C[C@H]2C)c(OC)c1,inactive
22,CC(C)NC(=O)N(C)C[C@@H]1Oc2ccc(NC(=O)Cn3cnnn3)cc2C(=O)N([C@@H](C)CO)C[C@@H]1C,inactive
23,CCC(=O)N1CCC[C@@H]1C(=O)O,inactive
24,CN(CC(=O)NCc1ccccn1)S(=O)(=O)c1cc(Br)cnc1N,active
25,COc1ccc(CNC(=O)C[C@H]2CC[C@@H]3[C@H](COc4ccc(NC(=O)C(C)C)cc4C(=O)N3C)O2)cc1,inactive
26,COc1ccc(S(=O)(=O)Nc2cccc3c2O[C@@H](CN(C)Cc2ccc(-c4ccccc4)cc2)[C@H](C)CN([C@H](C)CO)C3=O)cc1,inactive
27,Cc1ccc(S(=O)(=O)Nc2ccc3c(c2)CC(=O)N([C@H](C)CO)C[C@H](C)[C@H](CN(C)C(=O)Nc2ccc(C(F)(F)F)cc2)O3)cc1,inactive

row,SMILES,cytotoxicity call
1,C[C@@H]1CN([C@H](C)CO)C(=O)c2cc(NC(=O)C3CCCCC3)ccc2O[C@@H](C)CCCCO[C@H]1CN(C)S(=O)(=O)c1ccc(Cl)cc1,inactive
2,NNS(=O)(=O)c1ccc(Oc2ccc(S(=O)(=O)NN)cc2)cc1,active
3,C=C1SC(Nc2c(C)cccc2C)=NC12CCCCC2,active
4,Cc1noc(C)c1NC(=O)Nc1ccc2c(c1)C(=O)N([C@H](C)CO)C[C@H](C)[C@H](CN(C)CC1CCCCC1)OCCCC[C@@H](C)O2,inactive
5,C[C@@H]1CN([C@@H](C)CO)C(=O)c2cc(NS(=O)(=O)c3ccc(Cl)cc3)ccc2O[C@@H](C)CCCCO[C@@H]1CN(C)S(=O)(=O)c1ccccc1,active
6,COc1ccc(NC(=O)Nc2ccc3c(c2)C(=O)N([C@H](C)CO)C[C@H](C)[C@@H](CN(C)C(=O)Cc2ccccc2)OCCCC[C@@H](C)O3)cc1,inactive
7,C[C@@H]1CN([C@H](C)CO)C(=O)c2cccc(NS(C)(=O)=O)c2O[C@H]1CN(C)C(=O)Nc1ccc2c(c1)OCO2,inactive
8,Cc1ccc(S(=O)(=O)Nc2ccc3c(c2)C(=O)N([C@H](C)CO)C[C@@H](C)[C@H](CN(C)Cc2ccc(Cl)c(Cl)c2)O3)cc1,inactive
9,C[C@H]1CCCCO[C@H](CN(C)C(=O)Nc2cccc3ccccc23)[C@@H](C)CN([C@@H](C)CO)C(=O)c2cc(NS(=O)(=O)c3cccs3)ccc2O1,active
10,CC(=O)c1ccccc1OC[C@@H](O)CN(CCO)CCO,inactive
11,Cc1ccc(S(=O)(=O)N(C)C[C@H]2Oc3ccc(NS(C)(=O)=O)cc3C(=O)N([C@H](C)CO)C[C@@H]2C)cc1,inactive
12,CNC[C@@H]1Oc2ccc(NC(=O)CCN3CCOCC3)cc2CC(=O)N([C@@H](C)CO)C[C@H]1C,inactive
13,C[C@@H]1C[C@H]1C(=O)O,inactive
14,Cc1noc(C)c1NC(=O)Nc1ccc2c(c1)C(=O)N([C@H](C)CO)C[C@H](C)[C@@H](CN(C)C(=O)Nc1c(C)noc1C)OCCCC[C@H](C)O2,inactive
15,C[C@H]1CN([C@@H](C)CO)C(=O)c2c(c3ccccc3n2C)-c2ccccc2CO[C@@H]1CN(C)Cc1ccc(O)cc1,inactive
16,C[C@@H]1CN([C@H](C)CO)C(=O)c2cc(NS(=O)(=O)c3cccs3)ccc2O[C@H]1CN(C)Cc1ccc(Oc2ccccc2)cc1,inactive
17,C[C@@H]1CCCCO[C@H](CN(C)C(=O)c2ccccc2)[C@H](C)CN([C@@H](C)CO)C(=O)c2cc(NC(=O)Nc3ccc(C(F)(F)F)cc3)ccc2O1,active
18,C[C@@H]1CN([C@H](C)CO)S(=O)(=O)c2ccc(C#CCC3CCCC3)cc2O[C@@H]1CN(C)C(=O)c1cnccn1,inactive
19,C[C@H]([C@@H](N)C(=O)N[C@H](C(=O)O)[C@H]1O[C@@H](n2ccc(O)cc2=O)[C@@H](O)[C@H]1O)[C@@H](C)c1ccc(O)cn1,inactive
20,C[C@@H]1CN([C@@H](C)CO)C(=O)c2cccc(NC(=O)C3CCCCC3)c2O[C@H]1CN(C)C(=O)Nc1cccc2ccccc12,inactive
21,COCC(=O)N(C)C[C@H]1Oc2cc(C#CCN(C)C)ccc2S(=O)(=O)N([C@@H](C)CO)C[C@@H]1C,inactive
22,C[C@@H]1CN([C@@H](C)CO)C(=O)c2cc(NC(=O)Nc3ccc(F)cc3)ccc2O[C@H]1CN(C)Cc1ccc(Cl)c(Cl)c1,inactive
23,Cc1noc(C)c1S(=O)(=O)N(C)C[C@H]1Oc2ccc(NC(=O)Cc3cn(C)c4ccccc34)cc2CC(=O)N([C@@H](C)CO)C[C@H]1C,inactive
24,C[C@@H]1CN([C@H](C)CO)C(=O)CCCn2cc(nn2)CO[C@H]1CN(C)S(=O)(=O)c1ccc2ccccc2c1,inactive
25,COc1ccc(NC(=O)Nc2ccc3c(c2)C(=O)N([C@H](C)CO)C[C@H](C)[C@H](CN(C)Cc2ccc(Oc4ccccc4)cc2)O3)cc1,inactive
26,C[C@H](CO)N1C[C@H](C)[C@H](CN(C)C)Oc2ccc(NS(=O)(=O)c3cn(C)cn3)cc2CC1=O,inactive
27,Cc1ccc(S(=O)(=O)Nc2ccc3c(c2)C(=O)N([C@H](C)CO)C[C@H](C)[C@H](CN(C)C(=O)Nc2ccc(F)cc2)OCCCC[C@H](C)O3)cc1,inactive

# Source: the antibiotic and cytotoxicity screens of Wong et al. (2023)
